Screens as filed in PubChem.
This is one part of a sample in which hits are shown more often than they occur.
KDM5B inhibitor – inhibitors of human KDM5B histone demethylase | Q9UGL1 | KDM5B demethylase, FDH-coupled NADH fluorescence (FDH is formaldehyde dehydrogenase) | Potency, µM (highest dose often 57.7 µM), actives largely listed as inhibitors | hit rate 2.6% among 220,000 | AID 1347165; active = well fitted inhibition curve with a large enough effect; note: 0% is about no effect; nearly all actives have a fitted effect of over 70% in size
Target sequence (Q9UGL1 whole entry, looked up): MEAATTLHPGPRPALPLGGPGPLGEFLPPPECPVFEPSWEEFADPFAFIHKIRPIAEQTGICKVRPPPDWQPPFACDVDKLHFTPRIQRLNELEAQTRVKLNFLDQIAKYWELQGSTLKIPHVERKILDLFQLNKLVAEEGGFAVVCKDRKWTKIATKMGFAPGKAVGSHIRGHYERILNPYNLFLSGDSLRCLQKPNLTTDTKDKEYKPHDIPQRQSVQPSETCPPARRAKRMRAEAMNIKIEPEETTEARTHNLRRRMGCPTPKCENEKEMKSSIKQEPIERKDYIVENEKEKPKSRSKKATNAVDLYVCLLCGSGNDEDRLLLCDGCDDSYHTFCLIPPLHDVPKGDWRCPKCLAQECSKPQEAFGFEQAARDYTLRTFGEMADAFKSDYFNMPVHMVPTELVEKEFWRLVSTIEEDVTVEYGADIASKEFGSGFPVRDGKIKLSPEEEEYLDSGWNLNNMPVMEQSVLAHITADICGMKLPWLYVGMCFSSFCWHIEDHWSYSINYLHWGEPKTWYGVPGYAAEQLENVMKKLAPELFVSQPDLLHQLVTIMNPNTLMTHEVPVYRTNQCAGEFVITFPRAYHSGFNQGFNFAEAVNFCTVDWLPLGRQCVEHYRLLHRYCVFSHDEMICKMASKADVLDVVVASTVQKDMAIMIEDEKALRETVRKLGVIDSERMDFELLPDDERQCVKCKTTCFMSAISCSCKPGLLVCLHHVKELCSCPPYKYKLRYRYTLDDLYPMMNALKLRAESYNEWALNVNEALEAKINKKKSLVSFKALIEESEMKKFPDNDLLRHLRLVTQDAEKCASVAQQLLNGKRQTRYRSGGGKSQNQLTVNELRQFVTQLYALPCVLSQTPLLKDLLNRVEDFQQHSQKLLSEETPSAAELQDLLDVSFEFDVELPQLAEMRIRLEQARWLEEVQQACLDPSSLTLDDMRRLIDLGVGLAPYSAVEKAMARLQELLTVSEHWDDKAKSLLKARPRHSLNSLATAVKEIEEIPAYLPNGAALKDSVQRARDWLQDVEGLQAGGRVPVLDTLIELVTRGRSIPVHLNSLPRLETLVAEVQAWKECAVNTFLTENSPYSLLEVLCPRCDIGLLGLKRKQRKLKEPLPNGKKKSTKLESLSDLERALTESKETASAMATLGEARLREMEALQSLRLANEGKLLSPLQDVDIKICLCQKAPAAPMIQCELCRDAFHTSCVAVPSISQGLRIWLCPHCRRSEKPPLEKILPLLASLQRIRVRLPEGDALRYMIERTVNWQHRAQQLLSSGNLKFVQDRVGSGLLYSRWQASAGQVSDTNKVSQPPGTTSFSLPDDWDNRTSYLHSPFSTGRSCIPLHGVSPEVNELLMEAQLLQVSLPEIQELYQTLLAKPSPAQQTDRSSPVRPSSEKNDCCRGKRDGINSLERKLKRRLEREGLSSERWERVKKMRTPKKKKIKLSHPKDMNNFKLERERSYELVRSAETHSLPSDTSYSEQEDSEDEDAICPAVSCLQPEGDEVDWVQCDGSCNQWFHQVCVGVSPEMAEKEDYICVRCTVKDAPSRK
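Inhibition is measured as reduced NADH fluorescence generation from FDH coupling to formaldehyde release. Truncated KDM5BΔAP at 200 nM final acts on H3K4me3 peptide (12.5 µM in substrate mix) in pH 7.5 HEPES buffer with Tween-20, 30 min, room temperature.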
The depositor's hits bear a star; i = inactive. Potency is the fitted concentration of half-maximal effect.

SMILES	KDM5B inhibitor
CC(C)C(=O)NCCNC(=O)C1(c2ccccc2)CCC1	i
Cn1nc(-c2nncn2CC2CC2)c2c1CCN(C(=O)c1cn[nH]c1-c1ccccc1)C2	i
O=c1c2c(-c3ccccc3)n3ncnc3nc2ccn1CCc1cccs1	i
CCCCn1c(N)c(N(CC(C)C)C(=O)c2cc3c(s2)CCC(C)C3)c(=O)[nH]c1=O (stereo not drawn)	i
O=C1Nc2ccc(-c3ccccc3F)cc2C(=O)N2C[C@@H](NS(=O)(=O)c3ccc(F)cc3)C[C@@H]12	i
CN1[C@@H](CCC(=O)N2CCN(c3ccccn3)CC2)CNC(=O)[C@@H]2[C@H]1CCN2Cc1ncc[nH]1	22.4µM*
O=C(c1cccc2nccnc12)N1CCOC(C(F)(F)F)C1 (stereo not drawn)	i
Cc1cccc(C(=O)N2CCC(C(NC(=O)c3ccccc3Cl)C(=O)NCC(C)C)CC2)c1 (stereo not drawn)	i
O=C(NC1CCc2nn(CC3CC3)c(=O)n2CC1)c1ccc[nH]c1=O (stereo not drawn)	28.2µM*
O=[S+]([O-])(c1ccncc1)c1nnn2c1nc(N1CCC(F)CC1)c1ccccc12	i
O=C(NC1CCc2ccccc21)c1cc(Br)ccc1Cl (stereo not drawn)	i
CN1CCCN(C(=O)C2CCCN(Cc3ccncc3)CCC(=O)NCC2)CC1 (stereo not drawn)	i
Cc1noc(C)c1-c1cc(-c2cccnc2)cn2cncc12	35.5µM*
Cc1noc(C)c1[S+](=O)([O-])N1CCC2(C1)N=C(c1ccncc1)C(=O)N2 (stereo not drawn)	i
COCC(=O)N[C@@H]1CN(CC2CC2)CC[C@@H]1c1nc(C)no1	i
Cc1cc2cc(-c3c(C)noc3C)nc(N3CCN(C)C(=O)C3)c2o1	i
O=C1N[C@H](CC(=O)N2CCN(c3ccc(C(F)(F)F)cn3)CC2)C(=O)Nc2ccccc21	22.4µM*
O=C(Cc1c[nH]c2ccccc12)OC/C=C/c1ccccc1	i
CCOc1cc(=O)n2c(c1C(=O)Nc1cc(C)ccc1F)CCCC2	i
Cc1ccc2nc(-c3ccccc3)cc(C(=O)N3CCN(C(=O)c4ccco4)CC3)c2c1	i
Cc1cccc(N2CCN(CC(=O)N3C[C@@H](C)[C@](O)(C4CCC4)C3)CC2)c1	i
CN(C)C(=O)N1CCC2(CC1)CN(C(=O)c1ccnc(N)c1)Cc1ccccc1O2	79.4µM*
COC[C@@H]1CN(C(=O)COc2cccc(C)c2)C[C@H]1c1ccncc1	i
COc1ccc(OC)c(NC(=O)C2Cn3cccc3C(=O)N2)c1 (stereo not drawn)	i
CC(Oc1c(F)c(F)c(F)c(F)c1F)C(=O)c1c[nH]c2ccccc12 (stereo not drawn)	i
SMILES	KDM5B inhibitor
N#Cc1ccc(CN(Cc2ccccc2)Cc2ccco2)cc1	i
O=C(c1ccccc1C(F)(F)F)N1CCc2c(nc3cc[nH]n3c2=O)C1	25.1µM*
Cn1c(=O)c2nc(SCC(=O)Nc3ccc(F)c(Cl)c3)n(C)c2n(C)c1=O	i
COc1ccc(-c2cc(N3CCCC(NC(=O)c4ccc(N(C)C)cc4)C3)n[nH]2)cc1 (stereo not drawn)	25.1µM*
O=C(c1ccccc1OCC1CCCN(C(=O)c2n[nH]c3ccccc23)C1)N1CCOCC1 (stereo not drawn)	i
CCN1CCC(c2nc3ccc(C)cc3c(=O)[nH]2)CC1	i
c1cc(-c2cc3c(ccn3Cc3ccncc3)c(N3CCOCC3)n2)c2cn[nH]c2c1	20µM*
CCOc1ccc(NC(=O)Cn2c(Nc3cc(C)cc(C)c3)nc(C)cc2=O)cc1	i
Cc1ccc(CNC(=O)c2cnc3ccccc3n2)cc1	i
Cc1ccc2nc(CN3CCCC(CO)(CC4CC4)C3)cn2c1 (stereo not drawn)	22.4µM*
COc1ccc(C(=O)N2CCc3ccc(C(=O)NCc4ccccc4)cc32)cc1	i
C[S+](=O)([O-])c1ccc(-c2cc(C(=O)NCc3cccnc3)nn3cccc23)cc1	i
COc1ccc(C(=O)NC2Cc3ccccc3C2)cc1	i
O=C1CC2(CCN(C(=O)c3ccccc3F)CC2)CN1C/C=C/c1ccccc1	i
O=C(COc1ccccc1Cl)Nc1ccc2oc(-c3ccc(F)cc3)nc2c1	i
CCCNC(=O)NC(=O)CN(C)Cc1ccccc1Br	i
Cc1oc(-c2ccccc2)nc1CC(=O)Nc1cc(Cl)c(N)c(Cl)c1	i
COCCNc1ncnc2onc(-c3ccc(F)cc3)c12	i
CN1CCCN(C(=O)CCC[C@@H]2[C@H]3CCCN4CCC[C@@H](CN2Cc2ccccc2)[C@@H]34)CC1	i
CC(C)(CNC(=O)NCC1CCCC1)C(N)=O	i
CC(C)C(NC(=O)c1ccc(Cl)cc1)C(=O)NCc1cnn(-c2ccccc2)c1 (stereo not drawn)	i
CN(Cc1ccccc1)C(=O)CNC(=O)Nc1ccccc1	i
COc1ccc(-c2nc(-c3c(C)noc3C)cc3c2cc(C)n3CCN(C)C)cn1	39.8µM*
COc1ccc(NC(=O)C2=NO[C@@H]3CN(CCc4ccccc4)C[C@H]23)cn1	i
COCCn1cnc2c1c(=O)n(CC(=O)Nc1cccc(C)c1C)c(=O)n2Cc1ccccc1	i
SMILES	KDM5B inhibitor
Cc1cccc(C(=O)N2CCCC(c3nc(C4CCOCC4)no3)C2)c1 (stereo not drawn)	i
Cc1cn2c3c(=O)[nH]c(=O)n(C)c3nc2n1CCCN1CCN(c2ccccc2)CC1	i
O=C1Cc2c(-c3ccccc3Cl)n[nH]c2CN1Cc1ccccn1	i
COc1ccc(C(=O)N2CCc3cn(C)c4cccc(c34)C2)c(C)c1	i
Cc1ccc(-c2cc(N3CCC(CNC(=O)c4cccc(N(C)C)c4)CC3)n[nH]2)cc1	28.2µM*
Cc1ccsc1C(=O)N(C)C1CCN(CCc2ccccn2)CC1	i
CCc1ncc2c(N3CC4CCC(C3)N4CC(F)(F)F)nc3ccccc3n12	70.8µM*
Cc1ccc(-c2cc(N3CCC(CNC(=O)c4n[nH]c5c4CCCC5)CC3)n[nH]2)cc1	i
CCn1cc(-c2ccc(Cl)cc2)cc1C(=O)NCc1ccncc1	i
O=C(NCc1cccs1)c1nc(-c2ccc(Cl)cc2Cl)c2ccccn12	28.2µM*
CC(C)C(=O)N1Cc2ccccc2CC2(CCN(CC3CCNC3)C2)C1 (stereo not drawn)	i
CS(=O)(=O)N1CCCN(C(=O)NCc2ccccc2)CCNC(=O)CC1c1ccccc1 (stereo not drawn)	i
CCOc1ccccc1C(=O)NC(C(=O)OCC(C)C)C(C)C (stereo not drawn)	i
O=C(c1cccc2[nH]ccc12)N1CCC(c2noc(C3CC3)n2)C1 (stereo not drawn)	22.4µM*
COc1ccc(N(C)C(=O)c2ccc3ccccc3n2)cc1OC	i
COc1ccc(Cc2nc3nccc(-c4ccc(F)cc4)n3n2)cc1	i
O=C(CCc1nc(CSc2n[nH]c(-c3ccccc3)n2)no1)Nc1ccc2ccccc2c1	i
Cn1cccc1C(=O)N1CCn2c(nnc2[C@@H]2C[C@@H](O)CN2Cc2ccccc2)C1	i
CC(=O)c1c(C)[nH]c(C(=O)CSc2nnc(C3CC3)o2)c1C	i
